The panel holds about 83,000 compounds, 20% with a hit somewhere; the sample as a whole holds those more often.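 96-well plates, one dose, 48 hours. Percent growth reported; active if below 10.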 A number with no mark means an inactive call. Calls of active or inactive are those of the source.
System: SN12C renal
Test: NCI-60 one-dose screen, 48 h (100 = growth as untreated, 0 = no growth, -100 = all killed)
Conditions: 10 µM unless noted
Method: Growth inhibition of the SN12C human tumor cell line is measured as a screen for anti-cancer activity. Cells are grown in 96 well plates and exposed to the test compound for 48 hours. Compounds are tested at a single concentration, which is 10^-5 M for most compounds. The reported endpoint is percent growth (GI% or GIPRCNT), where numbers from 0 - 100% represent growth inhibition, and numbers from -100% - 0 represent cell death. For example, a value of 40 represents 60% growth inhibition. A value of 0 means no net growth occurred over the course of the experiment. A value of -40 indicates 40% of cells at the beginning of the experiment died by the end of the experiment. A value of -100 means all cells are dead at the end of the experiment.
NCI-60 Human Tumor Cell Lines Screen was performed using the standard one-dose NCI protocol, which is described in more detail at https://dtp.cancer.gov/discovery_development/nci-60/default.htm.
Compounds with GIPRCNT values below 10 were considered active. Activity score was based on GIPRCNT using the following formula: […]
Score is 0 for GIPRCNT values of 100 or above, 50 for GIPRCNT values of 0, and 100 for GIPRCNT values of -100.

Q: For `Cn1cccc1-c1nc2c3c(ccc2[nH]1)C(=O)c1ccccc1C3=O`, which growth is on record?
A: 91.9%

Q: How did the growth turn out when `COc1cc2nc(N3CCCC3)nc(NCc3ccccc3)c2cc1OC` was run?
A: 69.6%

Q: With `O=C1OCC2=C1C(c1ccncc1)c1cc3c(cc1N2CCO)OCO3` (stereo not given) as the molecule, how does the growth read?
A: 100%

Q: `CSc1nc(NCc2ccccc2)c(C#N)c(-c2cccc([N+](=O)[O-])c2)n1` was tested. Which growth did it give?
A: 93.2%

Q: For `CCCc1cc(=O)n2c(C(=O)Nc3cccc(C(=O)OCC)c3)c(C(=O)Nc3ccc(F)cc3)sc2n1`, which growth is on record?
A: 28.8% [30 µM]

Q: For `O=C(CCCCC(=O)N/N=C\c1ccccc1O)N/N=C\c1ccccc1O`, which growth is on record?
A: 47.4%

Q: How did the growth turn out when `COc1cc(-c2nn(-c3ccc(C)cc3)cc2C(=O)O)ccc1O` was run?
A: 99.8%

Q: Which growth does the source give for `CCCOc1cc2ccccc2cc1C(=O)Nc1nc(N)c2c(ccc3nccc32)[nH]1` here?
A: -63.6% (active)

Q: With `CCN1CCN(c2nc(NCCCNc3ccnc4cc(Cl)ccc34)c3ccccc3n2)CC1` as the molecule, how does the growth read?
A: 48.2%

Q: Which growth does the source give for `O=C(COc1ccc(/C=C2\CSc3ccccc3C2=O)cc1)Nc1nccs1` here?
A: 95.2%

Q: With `O=C(N=Nc1c(O)[nH]c2ccccc12)c1cc(-c2ccccc2)on1` as the molecule, how does the growth read?
A: 96%

Q: `COc1ccc(C2C(C#N)=C(N)Oc3n[nH]c(-c4cccs4)c32)cc1I` (stereo not given) was tested. Which growth did it give?
A: 96.5%

Q: Which growth does the source give for `CSc1ccc(-c2ccccc(=O)c2O)cc1` here?
A: 11.9%

Q: With `O=C1Nc2c(ccc(Cl)c2Cl)/C1=C\c1ccc(C(F)(F)F)cc1` as the molecule, how does the growth read?
A: 79.7%

Q: How did the growth turn out when `CC1=C(O)C(=O)C(C(C#N)(C#N)C(C#N)C#N)C1` (stereo not given) was run?
A: 100%

Q: With `C=CC(=O)Nc1cccc(-c2nc(SC)nc(NCc3ccccc3)c2C#N)c1` as the molecule, how does the growth read?
A: 42.1%

Q: `C=CC(=O)Nc1cccc(-c2nc(SC)nc(Nc3ccccc3OC)c2C#N)c1` was tested. Which growth did it give?
A: 48.4%

Q: `C=CC(=O)Nc1cccc(-c2nc(SC)nc(NCCc3ccc(OC)c(OC)c3)c2C#N)c1` was tested. Which growth did it give?
A: 47.6%

Q: Which growth does the source give for `C=C1c2nc3ccccc3n2C=C(c2ccc(Cl)cc2)N1Cc1ccc(OC)cc1` here?
A: 92.2%

Q: With `CC1=CC(=NN=c2cc(C)n([O-])c(C)c2)C=C(C)[N+]1=O` as the molecule, how does the growth read?
A: 92.1%

Q: For `CCc1c(Nc2ccccc2C)nc(N)[nH]c1=O`, which growth is on record?
A: 100%

Q: With `O=C(O)c1c(=O)cccc2ssc12` as the molecule, how does the growth read?
A: 14.3%

Q: How did the growth turn out when `COc1cc2c(cc1-c1c(C)noc1C)ncc1nc(-c3ccccn3)n([C@H](C)COC(F)F)c12` was run?
A: 62.8%

Q: Which growth does the source give for `COc1ccc(C2Nc3c(c(C(C)(C)C)nn3-c3ccccc3)C(=O)CS2)cc1` (stereo not given) here?
A: 99.8%

Q: How did the growth turn out when `CN(C)c1ccc(N=Nc2ccc(Br)cn2)c(O)c1` was run?
A: 12.3%

Q: For `O=C(Nc1ccc(Cl)cc1)c1cc2cc(F)ccc2cc1O`, which growth is on record?
A: 7.85% (active)

Q: `COc1cc(C=Nc2oc(-c3ccccc3)c(-c3ccccc3)c2C#N)cc(CN2CCCCC2)c1O` was tested. Which growth did it give?
A: 99.5%

Q: `O=C1c2cc3c(cc2-c2c1c1ccc(F)cc1c(=O)n2C[C@H](O)[C@@H](O)[C@H](O)CO)OCO3` was tested. Which growth did it give?
A: 4.69% (active)

Q: With `COc1ccc(-n2nc(C)c3c(Nc4ccc(NC(=O)Nc5ccc(Cl)c(C(F)(F)F)c5)cc4)ncnc32)cc1` as the molecule, how does the growth read?
A: 3.5% (active)

Q: With `O=C1/C(=C(/c2ccccc2)N2CCOCC2)Cc2ccccc21` as the molecule, how does the growth read?
A: -42.6% (active)

Q: `O=[N+]([O-])c1ccccc1/C=N\NC(=S)N/N=C/c1ccccc1[N+](=O)[O-]` was tested. Which growth did it give?
A: 86.3%

Q: With `Cc1[nH]c(-c2ccc3cc[nH]c3c2)c2c1C(=O)CCCC2` as the molecule, how does the growth read?
A: 50.8%

Q: With `COc1cc(-c2nc3ccccc3[nH]2)ccc1OCc1nnc(-c2ccc(CC(C)C)cc2)o1` as the molecule, how does the growth read?
A: 89.9%

Q: Which growth does the source give for `O=C1C=CC(=O)N1c1ccc2c(c1)Cc1cc(F)ccc1-2` here?
A: 94.6%

Q: For `O=C(Cc1ccc(/C=C/C(=O)c2ncc[nH]2)cc1)Nc1ccc(F)cc1`, which growth is on record?
A: 17.4%

Q: With `CC(C)(C)c1cc(/C=N\NC(=O)/C=C/C=C/c2ccc3c(c2)OCO3)c(O)c(C(C)(C)C)c1` as the molecule, how does the growth read?
A: 87.6%

Q: For `COc1ccc(-n2nc(C)c3c(Nc4ccc(NC(=O)Nc5c(Cl)cccc5Cl)cc4)ncnc32)cc1`, which growth is on record?
A: 77%

Q: For `CCNC(=O)Oc1ccc(/C(=C(\C)c2ccc(Cl)cc2)c2ccc(OCCN3CCCCC3)cc2)cc1`, which growth is on record?
A: 64.8%

Q: Which growth does the source give for `COc1cccc(/C=C2\Oc3cc(OCCN4CCCC4)ccc3C2=O)c1` here?
A: 97.3%

Q: With `CC[N+](CC)=c1sc2c(s1)C(c1ccc(Cl)cc1)Oc1ccc(Cl)cc1-2` (stereo not given) as the molecule, how does the growth read?
A: 5.19% (active)

— PubChem BioAssay (NCI)
